Measured values taken from PubChem BioAssay AID651602 (The Scripps Research Institute Molecular Screening Center, 2012).
In all, about 360,000 compounds went through this assay and about 950 (0.26%) were called active. What follows is part of a selection rich in actives, with near analogues and random picks from the rest. A number with no mark means an inactive call. Cut-off read from the data, not from the text of the source: active = inhibition above about 11%; inactive = the rest.

Experiment: reduced absorbance of E. coli cultures with phage – HTS, RecBCD inhibitor project, primary screen (AID 651602)
Settings: growth absorbance, at 11.9 µM, stronger effect = higher value

Row | SMILES | inhibition
1 | Cc1[nH]c2ccccc2c1CC(=O)Nc1ccc(Nc2cccnc2)c(-c2cccc(Cl)c2)c1 | 3.75%
2 | Cc1cn(C2OC[C@@H](O)[C@@H]2CO)c(=O)[nH]c1=O (stereo partly specified) | 0.95%
3 | CCn1cc(C(=O)NCCO)c(=O)c2cc(F)c(N3CCN(C)CC3)cc21 | 92.5% (active)
4 | COc1ccc(OC)c(NC(=O)CCN2CCC(C)CC2)c1 | -0.47%
5 | COC(=O)[C@]12C[C@H](CC(=O)NCc3ccccc3)C(=O)N(CCC3=CCCCC3)C1=C[C@H](C(C)(C)C)O[C@@H]2C | 1.16%
6 | O=C(C(=O)N1CCC(CNS(=O)(=O)Cc2ccccc2)CC1)c1cc2ccccc2o1 | 1.63%
7 | O=C(NCc1ccccc1)[C@H]1CCCN1C(=O)[C@H]1CCCN1C(=O)c1cc(F)cc(F)c1 | 2.09%
8 | Cc1c(C=O)c2ccccc2n1CC(=O)O | 0.31%
9 | Nc1nonc1-n1nnc(C(=O)N/N=C/c2cc(Br)ccc2O)c1CSC1=NCCS1 | 11.6% (active)
10 | CCN1CCN(C(=O)N[C@@H](C(=O)N[C@@H]2C(=O)N3C(C(=O)O)=C(CSc4nnnn4C)CS[C@H]23)c2ccc(O)cc2)C(=O)C1=O | 103% (active)
11 | COc1cccc(CNC(=O)[C@H]2CCCN2C(=O)[C@H]2CCCN2C(=O)c2ccc(F)cc2)c1 | 1.78%
12 | Nc1ncnc2c1ncn2[C@@H]1O[C@H](C(=O)N[C@@H](CCc2ccccc2)C(=O)NCC(=O)N2CCOCC2)[C@@H](O)[C@H]1O | 2.03%
13 | COc1ccccc1Cc1c(-c2ccc(F)cc2)nc2ccc(C)cn12 | 2.63%
14 | C[C@@H](CN1C2=NC[C@@H](Cc3ccccc3)N2C[C@H]1Cc1ccc(O)cc1)NC(=O)CCC1CCCCC1 | 2.48%
15 | O=C(COc1ccc(F)cc1Br)NCC1COc2ccccc2O1 (stereo unspecified) | 1.96%
16 | O=C(/C=C/c1ccc(F)cc1)NC(=S)NNC(=O)c1cccnc1 | -5.76%
17 | COc1ccccc1CCn1cnc(-c2ccccc2)c1C(C)C | 1.47%
18 | O=C(CSc1ccc(-c2ccccn2)nn1)Nc1ccccc1 | 12.9% (active)
19 | Cc1cc(Br)cn2c(Cc3ccccc3C(F)(F)F)c(-c3ccc(C#N)cc3)nc12 | 4.55%
20 | Cc1sc2nc(CSCC(=O)Nc3c(Cl)cccc3Cl)[nH]c(=O)c2c1C | -1.33%
21 | COC(=O)c1ccc(CN2C(=O)[C@]3(OCCC=C[C@H]3C)c3c(Br)cccc32)cc1 | 1.58%

Row | SMILES | inhibition
22 | COc1ccc(N(CC(=O)NC2CCCCC2)S(=O)(=O)c2c(C)[nH]c(=O)[nH]c2=O)cc1 | -1.14%
23 | COC(=O)C(C(=O)OC)c1ccccc1NS(=O)(=O)c1cccc2ccccc12 | 3.8%
24 | COc1ccccc1NC(=S)N1CCN(c2ccc(F)cc2)CC1 | 2.7%
25 | Cc1ccc2nc(CN(C)C(=O)[C@@H](Cc3ccccc3)NC(=O)[C@H]3O[C@@H](n4ccc(=O)[nH]c4=O)[C@H](O)[C@@H]3O)[nH]c2c1 | 2.03%
26 | Oc1c(CN2CCN(c3ccc(F)cc3)CC2)cc(Cl)c2cccnc12 | 13% (active)
27 | Nc1ncnc2c1ncn2C1OC(CO)CC1O (stereo unspecified) | 3.4%
28 | COC(=O)Cc1nnn2c1[C@H](C)[C@H](c1ccccc1Br)OCC2 | -1.01%
29 | CCOC(=O)CNC(=O)N(C)[C@H]1C[C@H]2c3[nH]c4c(-c5ccc6c(c5)OCO6)cccc4c3CCN2C(=O)[C@H]1[C@H](C)O | 1.25%
30 | CCc1ccc(C2=CC(=O)CC(C)(C)C2=O)cc1 | 1.83%
31 | O=C(NC(Nc1nc2ccc([N+](=O)[O-])cc2s1)(C(F)(F)F)C(F)(F)F)c1ccccc1 | 12.8% (active)
32 | O=C(NS(=O)(=O)c1cccs1)[C@H]1O[C@@H](n2ccc(=O)[nH]c2=O)[C@H](O)[C@@H]1O | 3.33%
33 | O=C(Nc1c(Cl)c(C2CC2)nn1-c1ccccc1)C(Cl)(Cl)Cl | 1.86%
34 | Nc1[nH]c(C(=O)c2ccc(Br)cc2)c(-c2ccc3c(c2)OCO3)c1C(=O)NCCc1c[nH]c2ccccc12 | -1.27%
35 | O=C(NCc1ccccc1)[C@@H]1CCCN1C(=O)[C@@H](NS(=O)(=O)c1ccc(F)cc1F)C1CCCCC1 | 3.12%
36 | CC(C)(C)C(=O)Nc1c(Br)c(C2CC2)nn1-c1ccccc1 | 97.8% (active)
37 | C[C@@H]1ON(C)[C@H]2C[C@H]3c4cc(N5CCOCC5)ccc4CCN3C[C@@H]12 | 1.27%
38 | Nc1[nH]c(C(=O)c2ccccc2)c(-c2ccc(Cl)cc2Cl)c1C(=O)c1ccccc1 | 3.17%
39 | O=C(COc1cc(Cl)c(Cl)cc1Cl)NCCc1ccccn1 | -0.15%
40 | CCCCCCn1cc(C(=O)O)c(=O)c2cc(F)c(N3CCCCC3)cc21 | 1.18%
41 | N#Cc1ccc(OCCCN2CCC(C(O)(c3ccccc3)c3ccccc3)CC2)c(F)c1 | 0.63%
42 | O/N=C1\CC2(Cc3nonc31)OCCO2 | 0.95%

Row | SMILES | inhibition
43 | O=c1[nH]c(-c2ccccc2)cn1C1CCN(Cc2ccc(-c3nc4ccc(F)cc4nc3-c3ccccc3)cc2)CC1 | 0.95%
44 | C=CCn1c(=O)c(C(=O)NCc2ccc3c(c2)OCO3)c(O)c2ccccc21 | 12.1% (active)
45 | C[C@H]1[C@H](c2ccccc2)Oc2cc(Br)ccc2S(=O)(=O)N1Cc1cccc(F)c1 | 1.98%
46 | C=CCn1c(SCC(=O)Nc2ccc(NC(C)=O)cc2)nc2sc(C)c(C)c2c1=O | 5%
47 | O=[N+]([O-])c1cc([N+](=O)[O-])c2cccnc2c1O | -2.95%
48 | C[C@H]1CN([C@@H](C)CO)C(=O)CCCn2nncc2CO[C@@H]1CN(C)C(=O)Nc1ccc(N2CCN(C)CC2)cc1 | 0.4%
49 | O=C(Nc1ccc(Br)cn1)c1ccc([N+](=O)[O-])o1 | 15.1% (active)
50 | COC(=O)[C@]12C[C@H](CC(=O)N3CCN(C(=O)C4CC4)CC3)C(=O)N(Cc3ccc4c(c3)OCO4)C1=C[C@H](C(C)(C)C)O[C@@H]2C | 2.87%
51 | C=CCN1C(=O)N(Cc2ccccc2)c2ccccc2S1(=O)=O | 1.27%
52 | C=CC1=C(C(=O)O)N2C(=O)[C@@H](NC(=O)/C(=N/OCC(=O)O)c3csc(N)n3)[C@H]2SC1 | 102% (active)
53 | CCCCNC(=O)c1cn(CC)c2cc(N3CCN(C(=O)c4ccco4)CC3)c(F)cc2c1=O | 1.02%
54 | CC(C)=CC(=O)Nc1nnc(-c2ccc(F)cc2)s1 | 1.99%
55 | C=CC1=C(C(=O)O)N2C(=O)[C@@H](NC(=O)/C(=N\OCC(=O)O)c3csc(N)n3)[C@H]2SC1 | 99.8% (active)
56 | COc1ccccc1-c1ccc([C@@H]2C[C@H]3[C@H](CON3C)CN2S(=O)(=O)c2cc(Cl)cc(Cl)c2)cc1 | 3.4%
57 | COC(=O)C1=C(C)N(Cc2ccccc2C(F)(F)F)C(=NCC2CC2)NC1c1cccc(Cl)c1 (stereo unspecified) | 0.63%
58 | COC(=O)C1=C(C)N(Cc2ccc(C(F)(F)F)cc2)C(=NCc2ccc(C(F)(F)F)cc2)NC1c1cccc(Cl)c1 (stereo unspecified) | 1.58%
59 | CCn1c(=O)cc(SCC(=O)NCc2ccc3c(c2)OCO3)c2ccccc21 | 1.95%
60 | CC(NC(=S)Nc1ccccc1)C1COc2ccccc2O1 (stereo unspecified) | 4.25%
61 | CC(=NNC(N)=O)c1ccc(Cl)c(-n2cccc2)c1 | 5.68%
62 | Cc1ccc(/C=N/NC(=O)C(NC(=O)c2ccccc2)c2n[nH]c(=O)c3ccccc23)cc1 (stereo unspecified) | 1.99%
63 | C[C@H](CO)N1C[C@H](C)[C@@H](CN(C)C(=O)Nc2ccccc2F)OCc2cn(nn2)CCCC1=O | 0.72%

Row | SMILES | inhibition
64 | O=C(NNC(=O)c1ccccc1O)c1ccccc1O | 30% (active)
65 | COCc1[nH]nc2c1C(c1ccccc1)N(c1ccccc1)C2=O (stereo unspecified) | 1.43%
66 | Cc1cc(OC(=O)NCCc2ccc(F)cc2)ccc1F | 1.19%
67 | CCOC(=O)Cn1c2c(n(-c3ccc(F)cc3)c1=O)C=C(c1ccccc1)[C@@H](C)C(C(=O)N(C)C1CCCCC1)=C2 | 3.33%
68 | COC(=O)[C@]1(Cc2ccccc2)NC=C(C(=O)c2ccccc2)[C@@H]1c1cccc(OC)c1 | 0.08%
69 | CC(=O)c1c(C)n([O-])c2ccccc2[n+]1=O | 25.5% (active)
70 | CC(C)(C)n1nc(C2CC2)c(Br)c1NC(=O)c1ccccc1F | 3.69%
71 | Cc1ccccc1C(=O)N[C@H](C(=O)N1CCC[C@H]1C(=O)NCc1ccccc1)C(C)C | -1.25%
72 | CCOC(=O)/C=C/c1ccccc1O | 4.3%
73 | O=C(NN=Cc1ccco1)C(=O)Nc1ccc(Cl)c([N+](=O)[O-])c1 | 1.23%
74 | COc1cccc(C(O)c2ncc(-c3ccc4ccccc4c3)[nH]2)c1 (stereo unspecified) | 12.1% (active)
75 | Cc1cccc(NS(=O)(=O)c2cccc(C(=O)NNC(=O)c3ccccc3O)c2)c1 | 5.15%
76 | Cc1cc(N2CCN(C(=O)OC(C)(C)C)C[C@H]2C)ccc1N1CCN(Cc2ccccc2)[C@H](C)C1 | 7.28%
77 | CCc1c(-c2ccccc2OC)ncn1CCc1ccccc1OC | 0.54%
78 | Cc1nc(NC(=O)C(C)(C)C)sc1[N+](=O)[O-] | 0.38%
79 | Cc1cc(NCCc2c[nH]c3ccccc23)ccc1Oc1cccnc1 | 1.27%
80 | COC(=O)[C@]12C[C@H](CC(=O)NCc3ccc(OC)c(OC)c3)C(=O)N(Cc3ccccc3)C1=C[C@H](C(C)C)O[C@@H]2C1CC1 | 0.85%
81 | O=C(NN=Cc1ccccc1O)NN=Cc1ccccc1O | 12.4% (active)
